# Screening data from PubChem.
# The list is not random: actives were taken first. Their share in the collection is about 3.4%.
# GPR151 ag – activators of human GPR151, primary screen, cell-based, PathHunter beta-arrestin, luminescence; G-protein coupled receptor 151 (Homo sapiens), Q8TDV0; PathHunter beta-arrestin GPR151 cells; activation, % at 11.2 µM; 650,000 compounds, 1% hits; in the data active means activation above about 4.9%;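 further: 0% = median of compound wells and 100% = cells with positive control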
# Target sequence (Q8TDV0 whole entry, looked up): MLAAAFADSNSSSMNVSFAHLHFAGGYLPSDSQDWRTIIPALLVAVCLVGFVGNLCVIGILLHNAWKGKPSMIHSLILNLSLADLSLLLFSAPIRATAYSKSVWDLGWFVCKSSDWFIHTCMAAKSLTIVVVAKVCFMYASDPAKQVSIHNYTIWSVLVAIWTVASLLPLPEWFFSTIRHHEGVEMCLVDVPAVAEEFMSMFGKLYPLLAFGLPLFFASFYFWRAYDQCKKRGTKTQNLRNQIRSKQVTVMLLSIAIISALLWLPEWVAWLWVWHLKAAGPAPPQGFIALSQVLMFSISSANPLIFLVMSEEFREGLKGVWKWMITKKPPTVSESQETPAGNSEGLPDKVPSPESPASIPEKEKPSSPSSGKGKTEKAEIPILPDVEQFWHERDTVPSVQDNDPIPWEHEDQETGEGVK
# MITF inh – MITF inhibitors, primary screen, biochemical, AlphaScreen, human; Microphthalmia-associated transcription factor (Homo sapiens), O75030; AlphaScreen MITF homodimerization, bead proximity signal; inhibition, % at 2.6 µM; 650,000 compounds, 0.91% hits; in the data active means inhibition above about 50%;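 further: 0% = vehicle wells with protein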
# TEAD-YAP block – TEAD-YAP interaction inhibition, primary screen, TEAD-YAP interaction inhibitor project, luminescence, HEK-TIYL cells; TEAD-Gal4/YAP UAS-luciferase luminescence; inhibition, % at 9.12 µM; 640,000 compounds, 1.4% hits; in the data active means inhibition above about 32%;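 further: 0% = median of test compound wells and 100% = reference inhibitor wells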
# FBW7 activator – FBW7 E3 ligase activators, primary screen, biochemical, AlphaScreen, human; F-box/WD repeat-containing protein 7 (Homo sapiens), Q969H0; AlphaScreen FBW7–phospho-cyclin E peptide binding, activator screen; normalized activity (activation), % at 26.1 µM; 650,000 compounds, 0.13% hits; in the data active means normalized activity above about 1.9%;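 further: purified mutant Fbw7 with reduced substrate affinity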
# * hit, by the source's call.
SMILES,GPR151 ag,MITF inh,TEAD-YAP block,FBW7 activator
CC(C)Oc1ccc(C(=O)NCc2ccccc2)cc1,-1,12,-22,2.5*
Cc1ccccc1OCC(=O)Nc1ncc(Cc2ccc(F)cc2)s1,-1,-6,51*,0
CNC(=O)c1ccccc1Nc1cc(Nc2ccc3[nH]nc(C4=CCNCC4)c3c2)ncc1C(F)(F)F,1,2,-36,0
CN1CCN(c2ccc(-c3cc(C(=O)NCc4nc5ccccc5[nH]4)ccn3)cc2)CC1,-2,0,88*,0
CCN1CCCC1CNC(=O)c1sc2ncnc(N3CCN(c4ccccc4OC)CC3)c2c1C (configuration not stated),-2,5,11,0
Cc1cc(C)c2nc3nc(C)c(C)cc3c(N)c2c1,-2,16,81*,0
c1cnc(Nc2nc(Nc3ccc4c(c3)OCO4)c3ncn(-c4ccsc4)c3n2)cn1,-1,6,-28,0
CC(C)Oc1ccc(C(=O)Nc2nccs2)cc1,-5,13,52*,0
O=c1c2cc(O)c(O)cc2oc2cc(O)c(C3OC(CO)C(O)C(O)C3O)c(O)c12 (configuration not stated),1,59*,-12,0
CN(C)c1ccc(NC(=O)CSc2nc3ccccc3c(=O)n2C2CCCC2)cc1,4,11,-1,0
Nc1c(C(=O)N2CCOCC2)sc2nc(-c3ccccc3)cc(C(F)(F)F)c12,-1,6,-9,2.8*
COC(=O)c1ccc(N2CCCCC2)c2c1C(=O)c1ccccc1C2=O,4,55*,3,0
c1csc(-c2cnc3ccc(NC4CCOCC4)nn23)c1,-1,-8,47*,0
COc1ccc(CCNc2nc(N3CCCC3CO)nc3c2ncn3-c2ccccc2)cc1 (configuration not stated),-2,9,8,0
COc1ccccc1C(=O)N/C(=C\c1ccc(Br)cc1)C(=O)N1CCCCC1,1,18,6,0
CC(C)n1cnc2c(NC3CC3)nc(Nc3ccccn3)nc21,0,3,25,0
C=CCn1c(SC)nc(O)c(CC)c1=O,-1,9,1,1.9*
CCOC(=O)c1cc(NC(=O)Nc2cccc(C)c2)c(C)nc1C,-1,0,-5,0
c1ccc(N2CCN(Cc3cccc4ccccc34)CC2)nc1,1,2,-2,0
CCC(C)NC(=O)CN(c1ccc(Cl)cc1Cl)S(=O)(=O)c1ccccc1 (configuration not stated),1,4,14,0
COc1ccc(C(=O)NCCNC(C)=O)c(OC)c1,0,7,7,0
COC(=O)c1sc2ccccc2c1NC(=O)c1ccc([N+](=O)[O-])o1,2,4,-1,0
Cc1nn(-c2ccccc2)c(N2CCCCC2)c1/C=N/Nc1ccccn1,-1,7,61*,0
O=C(Nc1ccc(-c2nc3ccccc3o2)cc1)C1CCN(CCCn2cccn2)CC1,4,-9,78*,0
CC(C)OCc1cc(CN2CCN(C)CC2)c(O)c2ncccc12,-1,94*,5,-1
SMILES,GPR151 ag,MITF inh,TEAD-YAP block,FBW7 activator
C=CCOC(=O)c1[nH]c2c(c1C)C(=O)CC(c1cc(OC)ccc1OC)C2 (configuration not stated),0,-4,42*,0
O=C1NC(=S)N(c2ccc(F)cc2)C(=O)/C1=C\c1ccc2c(c1)OCCO2,1,71*,9,0
CCN(CC)c1ccc(/C=c2/sc3nc4ccccc4n3c2=O)cc1,0,16,46*,0
Cc1ccc(OC(=O)c2nc(S(C)(=O)=O)ncc2Cl)cc1C,-1,9,48*,0
CC(=O)c1cc(C(=O)NCC2CCC3(CCN(Cc4ccccc4)CC3)O2)cs1 (configuration not stated),4,-6,-3,0
Cc1cccc(NC(=S)N2CCN(C)CC2)c1,0,-15,3,0
Cc1ccc(COc2ccc(CO)cc2Cl)cc1,-1,7,33*,0
COc1cc([N+](=O)[O-])cc(/C=N/NC(=O)c2ccc(F)cc2)c1O,0,63*,54*,-1
CCCCSc1nnc2c(n1)OC(c1cc(OC)c(OC(C)=O)cc1Cl)N(C(C)=O)c1ccccc1-2 (configuration not stated),0,-5,-7,0
CC(C)CCNS(=O)(=O)c1ccc(Oc2ccc(S(=O)(=O)NCCC(C)C)cc2)cc1,0,10,33*,1
O=C(NCCCN1CCCC1=O)c1csc(Oc2ccccc2)n1,0,19,9,0
Cn1nc(CC(=O)Nc2ccc(Br)cc2F)c2ccccc2c1=O,3,-9,25,0
CC(C)(C)n1nnnc1CN1CCCC1,0,1,-9,0
CCOC(=O)C1=C(C)Nc2nnnn2C1c1cc(Br)c(OC)c(OC)c1 (configuration not stated),1,3,53*,1
c1ccc(-n2cnc3c(NC4CC4)nc(Nc4cnccn4)nc32)cc1,2,2,51*,0
COc1ccc2c(c1)-c1c(ssc1=S)C(C)(C)N2C(=O)CSc1nnc(C)s1,-1,19,34*,0
CNC(=O)c1ccc2cnc(Nc3ccc(-n4cnc(N5CCOCC5)n4)cc3)nc2c1,1,37,55*,0
CC1(C)Cc2c(c(N3CCOCC3)nc3snc(N)c23)CO1,1,7,36*,0
Cc1ccc(-c2cccc3cnc(Nc4ccc(C(=O)N5CCN(C)CC5)cc4)nc23)cn1,-1,35,55*,0
FC(F)(F)c1cccc(-c2cnnc(NCC3(N4CCOCC4)CCCC3)n2)c1,-2,12,10,0
CC(=O)Nc1ccc(Nc2nc(-c3c(C)nn(C)c3C)nc3c2ncn3-c2ccsc2)cc1,1,12,44*,0
CC(C)(C)C(=O)Nc1ccc2nn(-c3ccccc3)nc2c1,2,-2,82*,0
COc1ccc(CCNc2cc(C)nc(-c3ccc(C(=O)N4CCN(C)CC4)cc3)n2)cc1,-2,13,6,0
CN(C)c1ccc(-c2nccnc2NS(=O)(=O)c2ccc(Cl)cc2)cc1,1,-10,1,-1
O=C1C2C3C=CC(C3)C2C(=O)N1/N=C/c1ccc(-c2ccc(Cl)c([N+](=O)[O-])c2)o1 (configuration not stated),0,9,-2,0
CCCn1c(-c2ccc(N)cc2)nc2ccccc21,-8,2,35*,0
